In PubChem BioAssay:
Results filed as inconclusive are left out. Activity calls are given as the source filed them.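 The calls were made as follows, unless noted: active = normalized viability below 100% at a tested concentration; inactive = the rest.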

Columns and labels:
[1] = viability loss in pontine glioma line – cell-based, SU-DIPG-XVII, MIPE5.0, CellTiter-Glo, qHTS, dose response (AID 1347060; cut-off not given, nearly all actives have AC50 up to about 26 µM;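 also: cells exposed to compound for 48 hours before viability readout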); conditions: CellTiter-Glo ATP luminescence
[2] = viability loss in pontine glioma line – cell-based, SU-DIPG-XIII, MIPE4.0, CellTiter-Glo, qHTS, dose response (AID 1347061; cut-off not given, nearly all actives have AC50 up to about 37 µM;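 also: cells exposed to compound for 48 hours before readout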); conditions: CellTiter-Glo ATP luminescence
[3] = viability loss in pontine glioma line – cell-based, JHH-DIPG-1, MIPE4.0, CellTiter-Glo, qHTS, dose response (AID 1347062; cut-off not given, nearly all actives have AC50 up to about 27 µM;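 also: cells exposed to compound for two days before readout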); conditions: JHH-DIPG-1 viability, CellTiter-Glo ATP luminescence
[4] = viability loss in pontine glioma line – cell-based, SU-DIPG-IV, MIPE4.0, CellTiter-Glo, qHTS, dose response (AID 1347063; cut-off not given, nearly all actives have AC50 up to about 30 µM;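 also: compound exposure lasted 48 hours before the viability readout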); conditions: CellTiter-Glo ATP luminescence
[5] = viability loss in pontine glioma line – cell-based, SU-DIPG-XIII, MIPE5.0, CellTiter-Glo, qHTS, dose response (AID 1347064; cut-off not given, nearly all actives have AC50 up to about 23 µM;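 also: cells exposed to compound for 48 hours before the viability read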); conditions: CellTiter-Glo ATP luminescence
[6] = viability loss in pontine glioma line – cell-based, SU-DIPG-XXV, MIPE5.0, CellTiter-Glo, qHTS, dose response (AID 1347065; cut-off not given, nearly all actives have AC50 up to about 26 µM;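 also: cells exposed to compound for 48 hours before ATP readout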); conditions: CellTiter-Glo ATP luminescence
[7] = growth inhibition of DIPG cells – cell-based, MIPE4.0 library, CellTiter-Glo luminescence, qHTS (AID 1347066; cut-off not given, nearly all actives have AC50 up to about 30 µM;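 also: cells exposed to compound for 48 hours before readout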); conditions: SU-DIPG-VI viability, CellTiter-Glo ATP luminescence
[8] = JHH-DIPG-1 glioma cell viability, MIPE5.0 library, CellTiter-Glo luminescence, qHTS (AID 1347067; cut-off not given, nearly all actives have AC50 up to about 26 µM;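 also: cells exposed to compound for 48 hours before readout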); conditions: JHH-DIPG-1 glioma viability, CellTiter-Glo ATP luminescence
[9] = growth inhibition of DIPG cells – cell-based, MIPE5.0 library, qHTS (AID 1347068; cut-off not given, nearly all actives have IC50 up to about 30 µM;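 also: cells exposed to compound for 48 hours before viability readout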); conditions: SU-DIPG-XXV viability
[10] = viability loss with induced miR-34 in A549 – imaging, A549 dox-inducible miR-34, nuclei and caspase counts, primary screen (AID 1347080;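 active = compounds whose cell count with miR-34 switched on is under 0.7 times the count with it off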); conditions: A549 miR-34 inducible, Hoechst nuclei count, 48 h
[11] = compounds altering HSF1 focus formation in cells – imaging, Selleck Cancer Library (AID 1347162; in the data active = plate-normalised HSF1 focus index below about 0.46); conditions: human cells, HSF1 nuclear foci imaging, at 10 µM; SSMD: measured here: HSF1 foci SSMD mean; cell count: measured here: cell number; plate-normalised HSF1 focus index: stronger effect = lower value
[12] = MELAS cybrid and Rieske KO viability enhancers – cell-based, MELAS cybrids, Rieske KO mouse fibroblasts, CellTiter-Glo, primary screen (AID 1508586;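 active = mean z-score across replicates of 1.96 or higher in either the MELAS or the Rieske mutant cell line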;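 also: z relative to plate mean and SD of compound and empty wells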); conditions: low glucose
[13] = drug combination growth inhibition, ovarian cancer – cell-based, oncology-focused library, rucaparib conditional, profiling panel (AID 1508598); conditions: patient-derived ovarian cancer cells, CellTiter-Glo viability, 144 h, stronger effect = lower value

O=c1cc(N2CCOCC2)oc2c(-c3cccc4c3sc3ccccc34)cccc12
6010: cell count ([10]; measured here: total cells with miR-34 induction, stronger effect = lower value)
6670: cell count ([10]; measured here: total cells without miR-34 induction)
7060: cell count [11]
1.08: z-score ([12]; Rieske KO mouse fibroblast survival, CellTiter-Glo 72 h)
-0.228: SSMD [11]
active: AC50 [1] 13.2 µM | AC50 [3] 23.5 µM | AC50 [4] 14.8 µM | AC50 [5] 16.6 µM | AC50 [6] 14.8 µM | AC50 [7] 18.7 µM | AC50 [8] 16.6 µM | IC50 [9] 29.5 µM | viability ([13]; at 0.000305 µM, OCI-C5x cells, with rucaparib 10 µM, 100% = cells with rucaparib alone) 98.4% | viability ([13]; at 0.000305 µM, OCI-P5x cells, without rucaparib) 99.9% | viability ([13]; at 0.00488 µM, OCI-P5x cells, without rucaparib) 99% | viability ([13]; at 0.0195 µM, OCI-C5x cells, with rucaparib 10 µM, 100% = cells with rucaparib alone) 98.9% | viability ([13]; at 0.0195 µM, OCI-P5x cells, without rucaparib) 92.1% | viability ([13]; at 0.0781 µM, OCI-C5x cells, without rucaparib) 98% | viability ([13]; at 0.0781 µM, OCI-P5x cells, with rucaparib 20 µM, 100% = cells with rucaparib alone) 98.6% | viability ([13]; at 0.0781 µM, OCI-P5x cells, without rucaparib) 90.1% | viability ([13]; at 0.313 µM, OCI-C5x cells, with rucaparib 10 µM, 100% = cells with rucaparib alone) 97% | viability ([13]; at 0.313 µM, OCI-C5x cells, without rucaparib) 99% | viability ([13]; at 0.313 µM, OCI-P5x cells, with rucaparib 20 µM, 100% = cells with rucaparib alone) 99.1% | viability ([13]; at 0.313 µM, OCI-P5x cells, without rucaparib) 91.6% | viability ([13]; at 1.25 µM, OCI-P5x cells, with rucaparib 20 µM, 100% = cells with rucaparib alone) 95.4%
inactive: outcome [2] | fold change ([10]; stronger effect = lower value, cell number ratio, induced over uninduced) 0.901 | plate-normalised HSF1 focus index [11] 0.984 | z-score ([12]; MELAS cybrid survival, CellTiter-Glo 48 h, stronger effect = higher value) -0.264 | viability ([13]; at 0.000305 µM, OCI-C5x cells, without rucaparib) 106% | viability ([13]; at 0.000305 µM, OCI-P5x cells, with rucaparib 20 µM, 100% = cells with rucaparib alone) 104% | viability ([13]; at 0.00122 µM, OCI-C5x cells, with rucaparib 10 µM, 100% = cells with rucaparib alone) 100% | viability ([13]; at 0.00122 µM, OCI-C5x cells, without rucaparib) 104% | viability ([13]; at 0.00122 µM, OCI-P5x cells, with rucaparib 20 µM, 100% = cells with rucaparib alone) 103% | viability ([13]; at 0.00122 µM, OCI-P5x cells, without rucaparib) 102% | viability ([13]; at 0.00488 µM, OCI-C5x cells, with rucaparib 10 µM, 100% = cells with rucaparib alone) 101% | viability ([13]; at 0.00488 µM, OCI-C5x cells, without rucaparib) 103% | viability ([13]; at 0.00488 µM, OCI-P5x cells, with rucaparib 20 µM, 100% = cells with rucaparib alone) 107% | viability ([13]; at 0.0195 µM, OCI-C5x cells, without rucaparib) 103% | viability ([13]; at 0.0195 µM, OCI-P5x cells, with rucaparib 20 µM, 100% = cells with rucaparib alone) 107% | viability ([13]; at 0.0781 µM, OCI-C5x cells, with rucaparib 10 µM, 100% = cells with rucaparib alone) 108% | viability ([13]; at 1.25 µM, OCI-C5x cells, with rucaparib 10 µM, 100% = cells with rucaparib alone) 101% | viability ([13]; at 1.25 µM, OCI-C5x cells, without rucaparib) 108%
0.761: fold change ([10]; measured here: relative caspase fold change +Dox/-Dox)
